± gives the standard error. In all, about 1,300 sequences were measured (“fluorescence a.u.”: median about 38, highest 2% from about 280 on). Shown is part of a subset that was picked to be rich in the highest values.
Biological target: terminal deoxynucleotidyl transferase (calf thymus) (UniProt P06526)
Assay: TdT poly-dT extension signal (Cy3 hybridisation fluorescence, uncapped minus capped) (fluorescence a.u.); higher = more efficient initiation of TdT extension
Conditions: initiator chemistry: L-DNA (mirror-image), free 5'-OH (3'-tethered via HEG linker)
Procedure: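 All mono- to pentamer D-DNA or L-DNA initiators were made by forward (3'->5') photolithographic in situ synthesis on glass on a hexaethylene glycol linker, leaving a free 5'-OH. Each was made in uncapped and DMTr-dT-capped versions, about 11 replicates each. Arrays were extended with calf thymus TdT (0.2 U/uL), 100 uM dTTP and 0.25 mM CoCl2 for 120 min at 37 C, hybridised with an rA18-Cy3 probe and scanned at 532 nm. The value is the mean uncapped minus the mean capped signal. IDs read 5'->3'. L-DNA is mirror-image; D-DNA 5'-OH initiators were below LOD (no extension).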

terminal deoxynucleotidyl transferase (calf thymus), sequence (P06526 whole entry): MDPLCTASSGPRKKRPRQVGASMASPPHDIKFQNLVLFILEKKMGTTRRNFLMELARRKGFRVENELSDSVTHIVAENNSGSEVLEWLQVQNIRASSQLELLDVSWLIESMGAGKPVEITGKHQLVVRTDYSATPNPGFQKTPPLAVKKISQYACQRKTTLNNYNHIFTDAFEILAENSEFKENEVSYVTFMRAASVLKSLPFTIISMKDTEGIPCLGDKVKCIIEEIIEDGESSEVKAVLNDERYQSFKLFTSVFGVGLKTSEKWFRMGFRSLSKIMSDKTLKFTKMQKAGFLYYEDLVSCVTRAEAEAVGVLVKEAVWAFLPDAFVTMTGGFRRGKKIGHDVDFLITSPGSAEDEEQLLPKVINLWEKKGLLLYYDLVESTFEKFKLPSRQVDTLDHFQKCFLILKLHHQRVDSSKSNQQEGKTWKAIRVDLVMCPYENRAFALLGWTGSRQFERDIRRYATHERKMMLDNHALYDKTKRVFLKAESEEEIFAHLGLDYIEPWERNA

Sequence | TdT poly-dT extension signal
CGCGA | 66.2 ± 6
AGCAA | 61.2 ± 5.3
ACTCA | 79.4 ± 8.6
CCACT | 90 ± 7.8
GTGAA | 142 ± 17
TTTGT | 311 ± 21
CCTGG | 79.5 ± 7.8
GTAAA | 239 ± 15
TTCTG | 320 ± 24
TATC | 171 ± 12
TTAT | 340 ± 30
CAGTG | 49.3 ± 7.1
CGAGC | 65 ± 6.4
TTAAT | 491 ± 32
TCTCC | 117 ± 8.4
GTAG | 159 ± 11
TACTG | 153 ± 14
ACGTC | 47.1 ± 4.9
GTAGA | 191 ± 19
TTGT | 258 ± 19
GTAA | 143 ± 13
GTACT | 137 ± 10
AGCGC | 57.8 ± 6.1
CACCG | 74.4 ± 8.1

Sequence | TdT poly-dT extension signal
GCGGC | 73.3 ± 6.8
CTACC | 127 ± 19
GTACA | 152 ± 8.5
TTAGC | 308 ± 15
TTTTT | 282 ± 18
CTTCG | 133 ± 16
GAGGT | 55.2 ± 5.3
ACAAC | 92.6 ± 6.6
GGTTA | 50.7 ± 4.8
TTCC | 293 ± 17
TCGAA | 187 ± 8.6
ATAAA | 276 ± 19
AATTG | 77.2 ± 7
GGAAG | 82.2 ± 8.3
ACAGT | 65.8 ± 8.1
TATCC | 138 ± 13
GTCCT | 117 ± 9.6
CTCCG | 127 ± 11
CTGGG | 141 ± 8.5
GTCCG | 147 ± 12
AGTGA | 57.2 ± 5.7
CTCAA | 147 ± 10
GAGTG | 61 ± 6.3
TTAGG | 444 ± 29

Sequence | TdT poly-dT extension signal
TTAAC | 377 ± 27
CCTAA | 98.7 ± 6
GTCAC | 153 ± 10
CTTAT | 106 ± 7.6
TTCTA | 312 ± 31
CTTT | 127 ± 17
TTTA | 271 ± 29
TTCA | 275 ± 22
GTAT | 140 ± 12
TTGAA | 339 ± 42
TAAAC | 191 ± 19
CTAAA | 224 ± 15
TTAG | 308 ± 27
CTCGC | 146 ± 15
AAAAG | 101 ± 8.9
TGTCA | 114 ± 7.2
CAGAG | 71.3 ± 6.3
CTGGT | 116 ± 6.9
GGGCG | 83.8 ± 6.6
TTGAT | 314 ± 27
CTCGA | 135 ± 12
GATGC | 82.1 ± 9.4
TTTTC | 242 ± 27
ATACG | 188 ± 13

Sequence | TdT poly-dT extension signal
GTGTT | 100 ± 8.2
TACA | 178 ± 8
ACCA | 87.8 ± 9.2
CTCG | 124 ± 17
TTCTT | 311 ± 24
ATCAT | 172 ± 14
TAAG | 161 ± 15
TTTGG | 350 ± 26
TTAAG | 495 ± 38
GACTG | 85.6 ± 6.6
TTCGA | 367 ± 21
TTGAC | 338 ± 26
CTAGG | 182 ± 8.8
TCTGA | 172 ± 12
TCCG | 221 ± 19
ACCG | 78.2 ± 8
TCTCA | 199 ± 18
ATATG | 192 ± 15
ATTGT | 167 ± 9.2
CTCTT | 122 ± 10
TTGGG | 335 ± 18
ATGCT | 116 ± 7.5
CTTTG | 141 ± 13
ATCAC | 188 ± 16

Sequence | TdT poly-dT extension signal
CCTA | 84.4 ± 13
TTCAA | 388 ± 29
CTTAC | 153 ± 14
GTTAA | 194 ± 15
TTTAG | 345 ± 24
ACGCG | 70.6 ± 6.6
AATA | 106 ± 9.7
GTCCA | 122 ± 10
GTCGC | 137 ± 12
CTCCT | 111 ± 9.1
GTAGG | 181 ± 10
CTCAT | 130 ± 12
ATGAA | 175 ± 12
CCGGA | 78.7 ± 10
ATCGT | 189 ± 13
TTCGT | 330 ± 27
ATCCC | 147 ± 16
ATAGG | 198 ± 12
ACGAA | 76.9 ± 4.9
ACCAT | 97.4 ± 8.9
CTAGC | 134 ± 8.7
CTATC | 168 ± 13
GGCGC | 77.7 ± 6.3
TTGGA | 284 ± 17

Sequence | TdT poly-dT extension signal
TGCAC | 141 ± 11
TTTAA | 392 ± 18
CTATG | 161 ± 12
CTAAC | 201 ± 14
CTTAA | 181 ± 12
CGTTT | 51.4 ± 5
TTAAA | 563 ± 39
TTATT | 381 ± 16
TGAGC | 147 ± 8.6
GTTGG | 144 ± 11
CTAAT | 206 ± 15
TTATA | 384 ± 22
ATTAT | 152 ± 14
ACCCA | 77.1 ± 11
TTACC | 393 ± 30
GTACG | 158 ± 12
TACGA | 194 ± 14
GAGTT | 40.6 ± 5.8
TTAGT | 368 ± 28
TGCC | 126 ± 14
GGATC | 67.1 ± 5.8
CTAGA | 170 ± 11
ATACA | 204 ± 18
TTCCC | 358 ± 31

Sequence | TdT poly-dT extension signal
GGGTG | 69.1 ± 4.3
ATATA | 192 ± 12
ATCCA | 153 ± 10
AATG | 74.3 ± 5.6
TTTAC | 344 ± 22
ATATC | 192 ± 14
TTCAG | 356 ± 32
TTAGA | 396 ± 35
CTTCA | 130 ± 11
TTTGC | 271 ± 19
TTACG | 380 ± 28
TTACT | 396 ± 14
TTCCT | 286 ± 28
TGCGC | 154 ± 12
TCTCT | 347 ± 200
TCCCC | 175 ± 17
ATGGC | 127 ± 8.4
GTTTA | 123 ± 9.7
TCGAT | 152 ± 12
TTTTA | 302 ± 24
GTGAC | 144 ± 9
AGTA | 44.2 ± 4.4
ATTGG | 180 ± 13
ATTAG | 195 ± 19

Sequence | TdT poly-dT extension signal
TTTT | 223 ± 25
TAAAT | 192 ± 18
TTTG | 264 ± 15
TAGGA | 123 ± 9.3
ACTGG | 71.1 ± 8.8
TTCT | 243 ± 31
AGTGT | 44.6 ± 5.9
GCCGC | 93.5 ± 6.3
GCACG | 87 ± 5.5
CTCTA | 130 ± 12
GACGC | 93 ± 9.5
GCCTG | 90.6 ± 8.8
GTATT | 158 ± 10
GTGAG | 160 ± 13
TTAC | 275 ± 24
CTTTA | 106 ± 9.8
CGACA | 68.1 ± 4.9
CGGTC | 31.7 ± 5.1
TTTGA | 320 ± 26
CCAAG | 120 ± 9.5
CCAC | 93 ± 7.6
GTCA | 95.9 ± 6.2
GTCTG | 128 ± 7.3
CATGG | 80 ± 9.5

Sequence | TdT poly-dT extension signal
ACTTT | 70.7 ± 5.3
CTCGG | 158 ± 9.7
TGTA | 126 ± 10
ATAAT | 246 ± 19
CTTGC | 107 ± 7.2
GTACC | 143 ± 13
ATCAA | 236 ± 13
TATAT | 197 ± 14
ATGAT | 150 ± 9.9
TTAA | 347 ± 25
CTGAG | 130 ± 11
CCGGG | 82.9 ± 7.7
ACCCG | 76.1 ± 6.5
TTTCA | 281 ± 27
TTCAT | 372 ± 18
CTAGT | 157 ± 12
CTCAG | 173 ± 11
GTAGT | 130 ± 11
TAGCC | 105 ± 7.2
CTAA | 170 ± 12
GTGAT | 121 ± 12
TTGAG | 317 ± 33
GTCAG | 161 ± 18
TTGG | 274 ± 21

Sequence | TdT poly-dT extension signal
TTACA | 344 ± 20
TTTC | 280 ± 19
AACTT | 58.3 ± 8.9
ATGCC | 109 ± 15
TTCGC | 323 ± 18
GAACC | 55.9 ± 8.8
ATAAG | 229 ± 14
TATCA | 160 ± 12
TGCGA | 157 ± 7.9
ATAGC | 182 ± 14
GCTGA | 75.3 ± 5.4
TTATC | 325 ± 29
TTGA | 270 ± 19
GTCGG | 178 ± 14
TTTTG | 293 ± 38
GTTGT | 139 ± 8.7
TCATT | 134 ± 15
CTAAG | 215 ± 13
TTCCA | 299 ± 18
TTATG | 340 ± 26
AACGG | 77.3 ± 5.7
AAAGC | 67 ± 7.7
TTCG | 284 ± 31
GTGGG | 172 ± 9.4

Sequence | TdT poly-dT extension signal
TTCGG | 347 ± 20
CTATA | 170 ± 13
GACGG | 117 ± 18
GACCT | 77.6 ± 11
GTTTT | 125 ± 8.3
ATATT | 201 ± 13
TCTC | 128 ± 17
GTAAC | 191 ± 15
TTTCC | 270 ± 21
CTCGT | 115 ± 9
GTCTT | 128 ± 8
CTACT | 152 ± 15
TTCAC | 371 ± 39
TTTCG | 286 ± 22
GTTAC | 130 ± 11
ATCTG | 143 ± 16
ATCGA | 206 ± 17
TTCCG | 388 ± 25
TTTAT | 331 ± 24
TCCCG | 199 ± 19
